Results published in PubChem BioAssay AID1159580 (chemical genetic matrix, 2015).
Among all 5,500 compounds or so, about 2,000 (36%) were called active. Roughly 18% stayed inconclusive and do not appear here. No stated cut-off is given here; in the data, active means normalized growth mostly below about 0.91 (no sharp cut-off); inconclusive means no clear call, values can overlap the other calls; inactive means mostly above about 0.92. This is one part of the list.

Test: chemical genetic growth profiling, strain panel (AID 1159580);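 further: tested at 20 µM; growth read once vehicle control cultures reached saturation at 30 °C; 1 = growth at the plate median or of vehicle wells; lower values mean less growth of the strain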
Conditions: S. cerevisiae deletion strains, growth OD

Measured: normalized growth

OC[C@H]1NC[C@@H](O)[C@@H]1O
inactive: locus YAL040C, strain CLN3, active compounds read low 0.993 | locus YCL061C, strain MRC1 (second series), active compounds read low 1 | locus YDR363W, strain ESC2, active compounds read low 1.02 | locus YER002W, strain NOP16, active compounds read low 0.998 | locus YGR229C, strain SMI1, active compounds read low 1.02 | locus YNL153C, strain GIM3, active compounds read low 0.999 | locus YNL175C, strain NOP13, active compounds read low 0.991 | locus YNL197C, strain WHI3, active compounds read low 1 | locus YNL224C, strain SQS1, active compounds read low 0.992 | locus YOR083W, strain WHI5 (second series), active compounds read low 1.01 | locus YPL055C, strain LGE1, active compounds read low 0.996 | locus YPL241C, strain CIN2, active compounds read low 1.01
